We go through 15 compounds from PubChem BioAssay.

In experiment [1] the test system is TRPC4 beta (transient receptor potential cation channel C4), mouse. Kind of experiment: TRPC4 cation channel opening, retest – cell-based, Fluo4 calcium, HEK293 TRPC4beta/mu-opioid, duplicates, 10 µM, confirmation (AID 2426;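 active means fluorescence ratio normalized to control raised more than 50% in primary screen plus both repeat runs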). The conditions noted are these: Fluo4 calcium fluorescence, at 10 µM; stronger effect = higher value.
Experiment [2] relates to transient receptor potential cation channel C4 beta (TRPC4), mouse. Kind of experiment: TRPC4 cation channel opening, second retest – cell-based, second round, Fluo4, HEK293 TRPC4beta/mu-opioid, 1 µM, confirmation (AID 2461;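 active means primary screen active and over 50% activation in each of two duplicate runs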). Conditions: Fluo4 calcium fluorescence, at 1 µM; stronger effect = higher value.
In experiment [3] the test system is TRPC4 (transient receptor potential cation channel C4 beta), mouse. Kind of experiment: potentiation of DAMGO EC20 TRPC4 response – cell-based, second round, Fluo-4, HEK293 TRPC4beta/mu-opioid, 1 µM, confirmation (AID 2554;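 active means primary screen hit whose fluorescence ratio, in both repeats, exceeds the weak agonist control mean by 3 SD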). The conditions noted are these: DAMGO EC20, Fluo-4 calcium flux, at 1 µM; stronger effect = higher value.
Experiment [4] relates to TRPC4 beta (transient receptor potential cation channel C4), mouse. Kind of experiment: potentiation of DAMGO EC20 TRPC4 response – cell-based, Fluo-4, HEK293 TRPC4beta/mu-opioid, confirmation (AID 2555;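 active means primary screen hit whose calcium fluorescence ratio, in both repeats, exceeds the weak agonist control mean by 3 SD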). Conditions: DAMGO EC20, Fluo-4 calcium flux, at 10 µM; stronger effect = higher value.
The target of experiment [5] is Short transient receptor potential channel 4 (Mus musculus) (UniProt Q9QUQ5). Kind of experiment: blockers of DAMGO-evoked TRPC4 calcium flux – cell-based, Fluo4, HEK293 TRPC4beta/mu-opioid, confirmation (AID 2636;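 active means calcium signal cut by more than 3 SD below the full-agonist control yet still positive, in both repeats and the earlier primary screen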). The conditions noted are these: at 10 µM; stronger effect = higher value.
Sequence of Short transient receptor potential channel 4 (Mus musculus) (Q9QUQ5 whole entry, looked up): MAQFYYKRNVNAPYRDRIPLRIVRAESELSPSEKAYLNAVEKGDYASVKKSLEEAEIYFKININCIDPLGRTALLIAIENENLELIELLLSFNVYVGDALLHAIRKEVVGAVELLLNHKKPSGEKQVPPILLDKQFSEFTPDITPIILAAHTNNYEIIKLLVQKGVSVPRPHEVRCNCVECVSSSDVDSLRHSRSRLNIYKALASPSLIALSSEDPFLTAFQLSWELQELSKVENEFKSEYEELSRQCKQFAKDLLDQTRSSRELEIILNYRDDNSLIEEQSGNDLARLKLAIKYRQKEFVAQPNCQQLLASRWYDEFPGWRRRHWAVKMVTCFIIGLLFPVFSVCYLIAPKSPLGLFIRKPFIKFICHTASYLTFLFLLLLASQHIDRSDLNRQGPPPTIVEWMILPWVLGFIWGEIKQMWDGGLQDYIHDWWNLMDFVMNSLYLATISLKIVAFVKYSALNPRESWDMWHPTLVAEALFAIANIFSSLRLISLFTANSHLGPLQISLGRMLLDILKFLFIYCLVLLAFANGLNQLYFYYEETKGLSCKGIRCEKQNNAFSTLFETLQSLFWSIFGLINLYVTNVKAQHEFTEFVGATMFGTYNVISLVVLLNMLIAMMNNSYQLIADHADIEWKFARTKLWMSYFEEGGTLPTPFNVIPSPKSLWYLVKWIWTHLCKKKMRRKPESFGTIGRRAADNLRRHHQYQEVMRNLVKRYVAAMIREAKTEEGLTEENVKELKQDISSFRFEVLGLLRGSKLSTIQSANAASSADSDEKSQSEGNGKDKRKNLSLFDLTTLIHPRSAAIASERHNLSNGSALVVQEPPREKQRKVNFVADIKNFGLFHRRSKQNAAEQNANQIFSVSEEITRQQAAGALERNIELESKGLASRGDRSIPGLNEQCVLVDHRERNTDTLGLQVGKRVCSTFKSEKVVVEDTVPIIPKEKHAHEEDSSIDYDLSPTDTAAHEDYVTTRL
Experiment [6] has the same target. Kind of experiment: blockers of DAMGO-evoked TRPC4 calcium flux – cell-based, second round, Fluo4, HEK293 TRPC4beta/mu-opioid, 1 µM, confirmation (AID 2637;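 active means calcium signal ratio cut to more than 3 SD under the fully stimulated control mean yet still positive, in both repeats and the primary screen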;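 on inhibition: percent of integrated ratio relative to wells lacking test compound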). Conditions: at 1 µM; stronger effect = higher value.
The target is the same in experiment [7]. Kind of experiment: calcium entry via TRPC4 opening agents – cell-based, HEK293 TRPC4/mu-opioid, Fluo-4 calcium, dose response (AID 434937;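 active means primary screen activator hit with a dose response curve and TRPC4 channel activation at any tested dose; inactive means no activation, no dose response, or not a primary hit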).
For experiment [8] the target is unchanged. Kind of experiment: potentiation of DAMGO-evoked TRPC4 calcium signal – cell-based, HEK293 TRPC4/mu-opioid, Fluo-4 calcium, EC20 DAMGO, dose response (AID 434941).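 Further: calcium entry triggered by an EC20 dose of DAMGO at the co-expressed mu-opioid receptor.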
The target in experiment [9] is Short transient receptor potential channel 6 (Mus musculus) (UniProt Q61143). Kind of experiment: TRPC6 blockade by TRPC4 inhibitor hits – cell-based, HEK293, membrane potential dye, duplicate, selectivity assay for TRPC4 inhibitor project, confirmation (AID 434948;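 active means active in primary screen and both duplicates, each dropping signal beyond three positive-control SD with fluorescence still positive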). Conditions: HEK293 TRPC6, membrane potential dye fluorescence, at 10 µM, stimulated with maximal-effect acetylcholine; stronger effect = higher value.
Sequence of Short transient receptor potential channel 6 (Mus musculus) (Q61143 whole entry, looked up): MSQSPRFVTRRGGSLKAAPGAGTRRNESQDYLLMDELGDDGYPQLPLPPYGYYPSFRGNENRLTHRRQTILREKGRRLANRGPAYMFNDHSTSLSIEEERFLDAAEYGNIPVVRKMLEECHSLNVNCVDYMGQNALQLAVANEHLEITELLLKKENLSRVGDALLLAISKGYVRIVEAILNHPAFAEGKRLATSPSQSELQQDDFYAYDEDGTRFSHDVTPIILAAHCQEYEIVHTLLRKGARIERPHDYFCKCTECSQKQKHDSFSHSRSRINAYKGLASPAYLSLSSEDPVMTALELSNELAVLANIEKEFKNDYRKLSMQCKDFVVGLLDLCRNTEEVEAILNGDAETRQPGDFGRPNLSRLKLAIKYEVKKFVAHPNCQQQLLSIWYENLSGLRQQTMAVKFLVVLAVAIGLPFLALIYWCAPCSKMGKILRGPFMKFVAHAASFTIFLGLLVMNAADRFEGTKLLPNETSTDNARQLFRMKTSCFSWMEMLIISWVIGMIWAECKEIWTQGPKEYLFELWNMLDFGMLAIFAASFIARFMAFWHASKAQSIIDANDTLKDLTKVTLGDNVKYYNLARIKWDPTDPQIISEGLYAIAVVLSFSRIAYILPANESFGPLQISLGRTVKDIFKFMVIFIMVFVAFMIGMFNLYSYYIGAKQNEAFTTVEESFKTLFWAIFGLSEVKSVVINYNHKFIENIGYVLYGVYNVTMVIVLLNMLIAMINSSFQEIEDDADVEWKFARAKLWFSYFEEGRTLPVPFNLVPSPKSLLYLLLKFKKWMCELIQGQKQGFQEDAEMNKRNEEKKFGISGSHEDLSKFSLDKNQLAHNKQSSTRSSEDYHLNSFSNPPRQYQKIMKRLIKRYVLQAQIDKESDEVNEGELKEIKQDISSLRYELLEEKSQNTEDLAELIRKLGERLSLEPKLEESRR

Experiment [10] has the same target. Kind of experiment: TRPC6 opening by TRPC4 activator hits – cell-based, HEK293, membrane potential dye, duplicate, selectivity assay for TRPC4 activator project, confirmation (AID 434950;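 active means membrane potential signal rise above negative control mean plus 3 SD in both duplicates, also active in the earlier TRPC4 screen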). The conditions noted are these: HEK293 TRPC6, membrane potential fluorescence, at 10 µM; activation: stronger effect = higher value; outcome: activation.
Experiment [11] has the same target. Kind of experiment: positive modulators of mouse TRPC6 channel – HEK293 cells, membrane potential dye, duplicate, selectivity assay for TRPC4 potentiator project, confirmation (AID 434952;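 active means compound raising the membrane signal above positive-control mean plus 3 SD in both repeats, and a primary screen hit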). Conditions: HEK293 TRPC6, membrane potential dye fluorescence, at 10 µM, maximal acetylcholine added after compound; stronger effect = higher value.
For experiment [12], the target named is Short transient receptor potential channel 4 (Mus musculus) (UniProt Q9QUQ5). Kind of experiment: calcium flux activators in TRPC4/5HT1a cells, counter-screen for TRPC4 activator project, cell-based, second counter screen, HEK293 TRPC4/5HT1a, Fluo-4 (AID 434977;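 active means calcium signal rise above buffer-control mean plus 5 SD in both duplicates, and also a hit in the primary screen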). Conditions: Fluo-4 calcium flux, at 10 µM; stronger effect = higher value.
Experiment [13] is described as follows: serotonin-gated TRPC4 signal block – cell-based, second counter screen, HEK293 TRPC4/5HT1a, Fluo-4, counter-screen for TRPC4 inhibitor project, confirmation (AID 434978;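 active means primary screen active whose calcium signal fell more than 3 SD beyond the full-serotonin control mean in both duplicate plates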;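 on outcome: serotonin given first at submaximal then at maximal dose after compound preincubation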). The conditions noted are these: Fluo-4 calcium flux, at 10 µM, serotonin added to trigger calcium flux; stronger effect = higher value.
Experiment [14] concerns TRPC4 (mouse), co-expressed with 5HT1a in HEK293. Kind of experiment: enhancement of serotonin-evoked TRPC4 response – cell-based, second counter screen, HEK293 TRPC4/5HT1a, Fluo-4, counter-screen for TRPC4 potentiator project, confirmation (AID 434979;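 active means signal rise over 3 SD above mean of control wells given weak agonist, in both repeats and first screen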). Conditions: Fluo-4 calcium flux, at 10 µM, serotonin added at its EC20 dose; stronger effect = higher value.
Experiment [15] is described as follows: nonspecific calcium rise without TRPC4 – cell-based, HEK293 mu-opioid receptor line, counter-screen for TRPC4 activator project, confirmation (AID 449723;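 active means hit in primary screen, with calcium signal over 5 SD above buffer well mean in both duplicates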;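 further: counter screen cells carry the mu-opioid receptor alone and lack TRPC4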). The conditions noted are these: HEK293 mu-opioid cells, Fluo-4 calcium fluorescence, at 10 µM; stronger effect = higher value.
The nature of experiment [16]: nonspecific potentiation of DAMGO calcium response – cell-based, HEK293 mu-opioid receptor line, counter-screen for TRPC4 allosteric potentiator project, confirmation (AID 449724;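 active means calcium signal rise more than 3 SD above the low-dose agonist control mean, in both duplicate plates and the primary screen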;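 further: HEK293 cells carrying mu-opioid receptor only with no TRPC4 channel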). The conditions noted are these: HEK293 mu-opioid receptor cells, Fluo-4 calcium flux, at 10 µM, compound added before EC20 DAMGO stimulus; stronger effect = higher value.

Structures are written as SMILES. For part of these data: Entries with a potency or affinity are not part of this list. Calls of active or inactive are those of the source.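 How the source made its calls, unless noted: active means earlier screen potentiator hit that boosts the TRPC4 ion channel at some dose, with a dose response; inactive means no potentiation, no dose response, or not a prior hit.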

As for `c1ccc(-c2ccccc2OCCOCCN2CCCCC2)cc1`, the result in [1], in experiment [2], in experiment [3], in experiment [4], in experiment [7] and in [8] was inactive. The compound was classed as inactive in experiment [9], in experiment [10], in experiment [11], in [12], in experiment [14] and in [15]. Moreover, the result in [16] was inactive. Further, the inhibition in experiment [5] is 94% (active); in [6] it was 44% (active); in [13] it was 33.7% (active).
For `CCOc1ccc(CN2CCN(C(=O)c3ccccc3)CC2)cc1`, the outcome in experiment [1], in [2], in experiment [3], in experiment [4], in [6] and in experiment [7] was inactive. Further, the outcome in experiment [8], in [9], in [10], in [11], in experiment [12] and in experiment [14] was inactive. The result in experiment [15] and in experiment [16] was inactive. The inhibition in experiment [5] is 79% (active); in experiment [13], 44.7% (active).
In the case of `O=C(O)c1ccc(NC(=S)NC(=O)c2ccc(-c3ccccc3)cc2)cc1`, the outcome in experiment [1], in [2], in experiment [3], in experiment [4], in experiment [6] and in experiment [7] was inactive. Moreover, the result in experiment [8], in experiment [9], in experiment [10], in experiment [11], in experiment [12] and in experiment [14] was inactive. For the same compound, the outcome in experiment [15] and in experiment [16] was inactive. For the same compound, the values for the inhibition in experiment [5] and in experiment [13] were 64% (active) and 43.1% (active), respectively.
For `COc1ccc(/C=C2/SC(=S)N(CCCC(=O)Nc3ccccc3C(=O)O)C2=O)cc1`, the outcome in experiment [1], in experiment [2], in [3], in experiment [4], in [7] and in [8] was inactive. In addition, the compound was classed as inactive in [9], in [10], in experiment [11], in experiment [12], in [14] and in experiment [15]. Further, the result in experiment [16] was inactive. In addition, the values for the inhibition in experiment [5], in experiment [6] and in experiment [13] were 81% (active), 48% (active) and 36.7% (active), respectively.
Regarding `O=C1Nc2cc(C(=O)NCCCN3CCOCC3)ccc2S/C1=C/c1ccccc1F`, the outcome in experiment [1], in [2], in experiment [3], in experiment [4], in experiment [5] and in experiment [6] was inactive. The result in experiment [7], in [8], in [9], in [10], in experiment [11] and in experiment [12] was inactive. Moreover, the outcome in experiment [13], in experiment [14], in [15] and in experiment [16] was inactive.
Turning to `C=C(C)Cn1c(SCC)nc2ccccc2c1=O`, the result in experiment [1], in [2], in experiment [3], in experiment [4], in experiment [6] and in [7] was inactive. Further, the result in experiment [8], in experiment [9], in experiment [10], in experiment [11], in experiment [12] and in experiment [14] was inactive. The result in experiment [15] and in experiment [16] was inactive. The inhibition in experiment [5] was 96% (active); in experiment [13] it was 21.3% (active).
For `Cc1ccc2c(c1)N(C(=O)CCC(=O)Nc1ccccc1Cl)CC(C)O2` (stereo not given), the result in [1], in experiment [2], in [3], in experiment [4], in experiment [6] and in [7] was inactive. Moreover, the result in experiment [8], in experiment [9], in experiment [10], in [11], in experiment [12] and in experiment [13] was inactive. Further, the outcome in [14], in experiment [15] and in [16] was inactive. Besides, the inhibition in experiment [5] was 73% (active).
In the case of `Cc1nc2ccccc2n1CC(O)COc1ccccc1Cl` (stereo not given), the result in experiment [1], in experiment [2], in [3], in experiment [4], in experiment [7] and in experiment [8] was inactive. Also, the compound was classed as inactive in experiment [9], in experiment [10], in [11], in experiment [12], in [13] and in experiment [14]. The result in experiment [15] and in [16] was inactive. Also, the inhibition in experiment [5] is 72% (active); in experiment [6] it was 40% (active).
Turning to `CC(C)c1nc(CNC(=O)CC2C(=O)NCCN2Cc2ccc(F)cc2Cl)cs1` (stereo not given), the result in experiment [1], in [2], in experiment [3], in experiment [4], in experiment [6] and in experiment [7] was inactive. Besides, the result in experiment [8], in [9], in experiment [10], in experiment [11], in experiment [12] and in [13] was inactive. Moreover, the outcome in experiment [14], in experiment [15] and in experiment [16] was inactive. Moreover, the inhibition in experiment [5] was 92% (active).
As to `COc1ccc(C2C(C(C)=O)=C(O)C(=O)N2c2ccc(Br)cc2)cc1` (stereo not given), the outcome in experiment [1], in experiment [2], in experiment [3], in experiment [4], in experiment [7] and in experiment [8] was inactive. In addition, the result in [9], in [10], in experiment [11], in [12], in [14] and in [15] was inactive. In experiment [16], the result was inactive. In addition, the values for the inhibition in experiment [5], in [6] and in [13] were 84% (active), 62% (active) and 23.3% (active), respectively.
Regarding `COC(=O)c1c(NC(=O)CSc2ncn[nH]2)sc(C)c1C`, the result in experiment [1], in experiment [2], in experiment [3], in [4], in [6] and in experiment [7] was inactive. Also, the result in experiment [8], in experiment [9], in [10], in experiment [11], in experiment [12] and in [13] was inactive. The result in [14], in experiment [15] and in experiment [16] was inactive. For the same compound, the inhibition in experiment [5] is 67% (active).
On to `CC1CCCN1CC#CC(O)(c1ccccc1)c1ccccc1` (stereo not given), for which the result in experiment [1], in experiment [2], in experiment [3], in experiment [4], in experiment [7] and in experiment [8] was inactive. The outcome in experiment [10], in experiment [11], in [12], in [14], in experiment [15] and in [16] was inactive. The inhibition in [5] is 79% (active); in experiment [6], 62% (active); in experiment [9], 13.5% (active); in [13], 33.5% (active).
For the compound `Cc1ccc(C(C)(C)C)cc1S(=O)(=O)Nc1nc2ccccc2nc1Cl`, the outcome in [1], in experiment [2], in experiment [3], in experiment [4], in [5] and in experiment [6] was inactive. In addition, the result in experiment [7], in [8], in experiment [9], in experiment [10], in experiment [11] and in [12] was inactive. Further, the outcome in [14], in experiment [15] and in experiment [16] was inactive. The inhibition in [13] was 6.84% (active).
For `Cc1nc2ccccc2n1CCOc1ccc(F)cc1`, the outcome in experiment [1], in experiment [2], in experiment [3], in experiment [4], in experiment [7] and in experiment [8] was inactive. The result in experiment [9], in experiment [10], in [11], in experiment [12], in experiment [14] and in experiment [15] was inactive. For the same compound, in experiment [16], the outcome was inactive. Also, the inhibition is 95% (active) in experiment [5], 79% (active) in experiment [6] and 7.92% (active) in [13].
On to `Cc1cc(/C=C2/C(=N)N3C(=NC2=O)SN=C3S(C)(=O)=O)c(C)n1-c1ccccc1F`, for which the result in experiment [1], in experiment [2], in experiment [3], in [4], in experiment [5] and in experiment [6] was inactive. The outcome in experiment [7], in experiment [8], in experiment [9], in experiment [10], in experiment [11] and in experiment [12] was inactive. Besides, the result in experiment [13], in experiment [14], in experiment [15] and in experiment [16] was inactive.
